Screening results (PubChem BioAssay)
The list is not random: actives were taken first. Their share in the collection is about 6.6%.
KB-V1 MDR tox = KB-V1 MDR subline cytotoxicity; Potency, µM (series often up to 46.1 µM), usual class: cytotoxic; actives 3.4% (n = 400,000); AID 1347076; KB-V1 MDR cells viability, CellTiter-Glo, 72 h; note: % is set by controls: 0 for no effect and ±100 for the full control effect; nearly all actives have a fitted effect of over 60% in size
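Drug-selected KB-V1 cells, grown in DMEM lacking phenol red with 10% FBS, receive compound titrations; after three days at 37 degrees C, surviving cell ATP is quantified by CellTiter-Glo luminescence and responses normalized and curve-fitted.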
HepG2 tox = kills HepG2 cells in TGF-b inhibitor counter-screen | actives 0.76% (n = 410,000) | Potency, µM (doses to about 46.1 µM), for the others: at the highest dose activity change, negative = cytotoxicity, hits mostly cytotoxic | AID 588856 | HepG2 CAGA-GFP viability, ATP luminescence, 18 h
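HepG2 CAGA-GFP cells (1000/well, DMEM with 1% FBS) received compound, then TGF-beta at 500 pg/mL final, and were incubated 18 hours at 37 degrees C. Viability was read by CellTiter-Glo luminescence. Media-only wells were set as complete cell-killing and DMSO as no toxicity.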
TGFb inhibitor = TGF-b pathway inhibition; actives 1.2% (n = 410,000); Potency, µM (highest dose often 46.1 µM), for the others: at the highest dose activity, negative = inhibition, hits mostly inhibitors; HepG2 CAGA-GFP TGF-b/SMAD3 reporter, GFP fluorescence, 18 h; TGF-beta stimulated, 500 pg/mL final; note: % is set by controls: 0 for no effect and ±100 for the full control effect; nearly all actives have a fitted effect of over 65% in size
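Cell-based qHTS in HEPG2 carrying a CAGA-GFP Smad reporter; compounds added before 500 pg/mL final TGF-beta, 18 h incubation at 37 degrees C, GFP fluorescence quantified per cell by imaging cytometry.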
HT1080-NT tox = kills 2HG-producing HT-1080-NT fibrosarcoma cells; Potency, µM (titrated, usually from 46.1 µM), inactives show at the highest dose activity, negative = less viability, hits mostly cytotoxic; HT-1080-NT fibrosarcoma viability, CellTiter-Glo ATP luminescence, 48 h; actives 1.6% (n = 360,000);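 note: NT is the 2HG producing partner of a matched IDH1 knockdown line; 0% = DMSO-treated cells and -100% = media-only wells without cells; nearly all actives have a fitted effect of over 55% in size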
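Compounds were tested in concentration-response format on HT-1080-NT cells for 48 hours at 37 degrees C. Cell viability came from CellTiter-Glo luminescence; curves were classified by r2, response magnitude and activity.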
HT1080 IDH1KD tx = toxicity to HT-1080 IDH1 knockdown cells (counter line); HT-1080 IDH1 knockdown viability, ATP luminescence, 48 h; actives 2% (n = 360,000); Potency, µM (titrated, usually from 46.1 µM), inactives show top-dose activity, negative = toxicity, actives largely listed as cytotoxic;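 note: 0% = DMSO wells and -100% = cell-free medium wells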
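Cytotoxicity counter-line: IDH1KD HT-1080, 48 h, CellTiter-Glo. Curves classed by r2, magnitude and activity.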
KB-3-1 cytotox = KB-3-1 parental cell cytotoxicity; KB-3-1 viability, CellTiter-Glo ATP luminescence, 72 h; Potency, µM (top dose mostly 46.1 µM), actives largely listed as cytotoxic; actives 1.4% (n = 400,000); note: % is set by controls: 0 for no effect and ±100 for the full control effect; nearly all actives have a fitted effect of over 60% in size
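KB-3-1 parental drug-naive adenocarcinoma cells in DMEM/10% FBS, incubated 72 h at 37 C with pin-transferred compounds across a concentration series. Viability by CellTiter-Glo luminescence; concentration-response curves fitted after normalization.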
Active calls of the source: *; i = inactive; u = inconclusive; x = no result given. Calls come from the whole dose curve; as a rule, active = well fitted curve in the direction sought with a large enough effect; inconclusive = small, poorly fitted or top-dose-only effect, or another doubt; inactive = no such curve, though single readings can be large; an effect the other way counts as inactive or inconclusive. Potency is the fitted concentration of half-maximal effect.

SMILES | KB-V1 MDR tox | HepG2 tox | TGFb inhibitor | HT1080-NT tox | HT1080 IDH1KD tx | KB-3-1 cytotox
CC[n+]1c(/C=C/N(C)c2ccccc2)n(-c2ccccc2)c2ccc(-c3nc4ccccc4s3)cc21 | i | -98.8% | 5.62µM* | u | 5.8µM* | 5.8µM*
Cc1ccccc1CNC(=O)Cc1csc2ccccc12 | x | -24.3% | x | x | x | x
CC1(C)CC(NC(=O)c2cccc(S(=O)(=O)N(Cc3ccccc3)c3ccccc3)c2)CC(C)(C)N1 | i | 14.1µM* | u | -2.7% | -1.7% | u
C=CCc1cc(Cl)ccc1OCCOCCNC(C)CC (centres undefined) | i | -46.5% | 39.1% | 16.4µM* | u | i
COc1ccc(CN(C)C(=O)CCl)cc1 | i | -12.8% | 10.7% | u | u | i
Cc1cccc(/N=C/c2c(O)ccc3oc4c(c23)CCCC4)n1 | u | 1.2% | 15.8µM* | -10.5% | -8.3% | i
COc1cc(C(=O)Nc2c(C(=O)Nc3ccccc3F)oc3ccccc23)cc(OC)c1OC | i | -18.1% | u | x | x | i
CCC1CSC(Nc2ccc(C(=O)/C=C/c3cccc(C)c3)cc2)=N1 (centres undefined) | i | -100.5% | 17.8µM* | u | u | u
O=C(NC1CCCCC1)c1c(O)nc2sccn2c1=O | u | -0.2% | 7.8% | -28.0% | -12.1% | u
COc1ccc(NC(=O)N(C)[C@H]2C[C@H]3c4[nH]c5ccc(-c6ccc(OC)cc6)cc5c4CCN3C[C@H]2[C@H](C)O)cc1 | u | -102.6% | u | 23.1µM* | 16.4µM* | 20.6µM*
CCCOc1cccc(C(=O)N(Cc2ccc(C)o2)C2CCS(=O)(=O)C2)c1 (centres undefined) | x | -21.9% | x | x | x | x
CC[C@H](C)C(=O)O[C@H]1C[C@@H](C)C=C2C=C[C@H](C)[C@H](CC[C@@H]3C[C@@H](O)CC(=O)O3)[C@H]21 | u | -42.6% | 92.0% | 18.4µM* | 20.6µM* | i
COc1ccc(NC(=O)Cn2c(=O)n(-c3ccccc3)c(=O)c3c4c(sc32)CCCC4)cc1 | i | -0.6% | -11.9% | x | x | i
CC(NC(=O)CN1C(=O)NC(Cc2ccccc2)(Cc2ccccc2)C1=O)C12CC3CC(CC(C3)C1)C2 (centres undefined) | u | -61.2% | -6.1% | 20.6µM* | u | u
NC(Cc1ccc(F)cc1)c1csc(Nc2ccc(C(=O)c3ccccc3)cc2)n1 (centres undefined) | u | 12.6µM* | 11.2µM* | u | 14.6µM* | u
c1cn2c(NC3CCCC3)c(-c3ccc(N4CCOCC4)cc3)nc2cn1 | i | -41.9% | -24.8% | 6.2% | 9.2% | i
CC(C)=NOCC(=O)Nn1c(COc2c(C)cccc2C)nc2ccccc2c1=O | i | -8.0% | -20.3% | 3.8% | -16.0% | i
Cc1c(C(=O)OCCOc2ccccc2)[nH]c2c1C(=O)CCC2 | 11.6µM* | 4.8% | u | -17.2% | -19.3% | i
COc1ccc(OC)c(C2C(C(=O)Nc3ccc(C)cc3C)=C(C)Nc3c(C(=O)Nc4ccc(F)cc4)cnn32)c1 (centres undefined) | x | -12.9% | u | x | x | x
COCCNC(=S)N(CCc1c(C)[nH]c2ccc(F)cc12)Cc1cccs1 | u | -52.3% | u | u | -4.3% | i
COc1ccc(-c2cc(C3C4C=CCC(C)C4C(=O)N3Cc3ccccc3)ccc2F)cc1 (centres undefined) | x | -21.5% | -25.4% | x | x | x
CCCc1cc(=O)[nH]c(SCc2cc(=O)oc3cc(C)c(C(C)C)cc23)n1 | 20.6µM* | 1.9% | -10.3% | -4.1% | -1.2% | i
CCOC(=O)N1C(=O)[C@@](c2ccc(Cl)cc2)(C(C)C)N1C(=O)OCC | u | 15.8µM* | u | u | u | i
COc1ccc(-c2c(C)nn3c(N)c(C#N)cnc23)cc1OC | 9.2µM* | -1.0% | -14.5% | -4.6% | -17.8% | i
COc1ccccc1CN1C(=O)C(C)ON=C1c1ccccc1F (centres undefined) | u | -7.8% | 1.0% | 17.5% | -2.5% | i
c1ccc(-c2nc(NCc3cccnc3)c3ccccc3n2)cc1 | i | -32.8% | -6.1% | -29.0% | u | i
CN(CCc1ccccc1)C(=O)c1ccc(NC(=O)Cc2ccc(NC(=O)C3CCN(C(=O)c4ccccc4)CC3)cc2)cc1 | i | -12.7% | 1.2% | u | u | i
